Results taken from PubChem BioAssay AID1345085 (National Center for Advancing Translational Sciences (NCATS), 2018).
Results filed as inconclusive are left out. Activity calls are given as the source filed them. Calls follow the shape of the dose curve; as a rule, active = well fitted cell-killing curve with a large enough effect; inconclusive = small, poorly fitted or top-dose-only effect, or effect the other way; inactive = no such curve, though single readings can be large or run the other way.

Tested on: HeLa
Assay: Confirmatory qHTS for gynecologic anti-cancer compounds from libraries of approved drugs and bioactive compounds; also: nearly all actives have a fitted effect of over 55% in size
Details: gynecologic cancer cell panel viability, ATPlite luminescence, 48 h; series mostly up to 57.6 µM
Summary of the method: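 Cells (1,000/well) plated 16 h, then exposed 48 h at 37 °C to 11 concentrations (1:3) from 57.5 uM to 0.977 nM. Viability by ATPlite luminescence after 15 min; IC50 derived, with HEK 293T used for selectivity index.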
Potency is read from the fitted curve at half-maximal effect.

SMILES | Potency
Fc1cc(-c2cccc3ncc(-c4cnn(C5CCNCC5)c4)nc23)cc(F)c1CN1CCOCC1 | 24.3 µM (active)
CCC1=CC2CN(C1)Cc1c([nH]c3ccccc13)[C@@](C(=O)OC)(c1cc3c(cc1OC)N(C)[C@H]1[C@@](O)(C(=O)OC)[C@H](OC(C)=O)[C@]4(CC)C=CCN5CC[C@]31[C@@H]54)C2 (stereo partly drawn) | 0.0943 µM (active)
COc1cccc2c1C(=O)c1c(O)c3c(c(O)c1C2=O)C[C@@](O)(C(=O)CO)C[C@@H]3O[C@H]1C[C@H](N)[C@H](O)[C@H](C)O1 | 6.85 µM (active)
Cc1ccc(C(=O)N(CCCN)C(c2oc3cc(Cl)ccc3c(=O)c2Cc2ccccc2)C(C)C)cc1 (stereo not drawn) | 0.0137 µM (active)
CN(C)CC/C=C1\c2ccccc2COc2ccccc21 | inactive
COC(=O)c1ccc2c(C(=Nc3ccc(N(C)C(=O)CN4CCN(C)CC4)cc3)c3ccccc3)c(O)[nH]c2c1 | 24.3 µM (active)
NC1(c2ccc(-c3nc4ccn5c(=O)[nH]nc5c4cc3-c3ccccc3)cc2)CCC1 | inactive
C=CC(=O)Nc1cccc(Oc2nc(Nc3ccc(N4CCN(C)CC4)cc3)ncc2Cl)c1 | 6.85 µM (active)
CC1(C)[C@@H](O)CC[C@]2(C)[C@H]3C(=O)C=C4[C@@H]5C[C@@](C)(C(=O)O)CC[C@]5(C)CC[C@@]4(C)[C@]3(C)CC[C@@H]12 | inactive
O=C(Nc1cccnc1)N1CCC(Cc2cccc(Oc3ccc(C(F)(F)F)cn3)c2)CC1 | 3.85 µM (active)
NCCOc1cc(C(=O)Nc2cc(OCCN)c3ccccc3n2)nc(C(=O)Nc2cc(OCCN)c3ccccc3n2)c1 | 19.3 µM (active)
Nc1nccc(Oc2ccc(NC(=O)c3c[nH]cc(-c4ccc(F)cc4)c3=O)cc2F)c1Cl | 6.85 µM (active)
CCCC(Nc1nc(-c2ccc(NC(=O)NCC)c(OC)c2)ncc1C)c1cccnc1 (stereo not drawn) | 0.153 µM (active)
CCCS(=O)c1ccc2nc(NC(=O)OC)[nH]c2c1 (stereo not drawn) | 24.3 µM (active)
COc1cc2c(Oc3ccc(-c4cnc(Nc5ccc(F)cc5)n(C)c4=O)cc3F)ccnc2cc1OCCCN1CCOCC1 | 21.7 µM (active)
CNc1nc(Nc2ccc(C(=O)N3CCOCC3)cc2OC)ncc1Cl | 6.85 µM (active)
CC(C)n1nc(-c2cc3cc(O)ccc3[nH]2)c2c(N)ncnc21 | 5.44 µM (active)

SMILES | Potency
COc1cc(Nc2ncc(F)c(Nc3ccc4c(n3)N(COP(=O)(O)O)C(=O)C(C)(C)O4)n2)cc(OC)c1OC | 1.72 µM (active)
CCN1CCN(Cc2ccc(Nc3ncc(F)c(-c4cc(F)c5nc(C)n(C(C)C)c5c4)n3)nc2)CC1 | 17.2 µM (active)
Cn1cc(-c2ccc3ncc(Cc4ccc5ncccc5c4)n3n2)cn1 | inactive
CCCCc1nc2cc(/C=C/C(=O)NO)ccc2n1CCN(CC)CC | 1.72 µM (active)
COc1ccc(-c2nc3ccc(C4=NNC(=O)CC4C)cc3[nH]2)cc1 (stereo not drawn) | 19.3 µM (active)
CN(c1nccc(=O)[nH]1)C1CCN(c2nc3ccccc3n2Cc2ccc(F)cc2)CC1 | inactive
CN(C)c1ccc(-c2nc3ncc(Cl)c(N4CCN(CC(=O)Nc5nccs5)CC4)c3[nH]2)cc1 | 2.37 µM (active)
NC(=O)c1cccc2cn(-c3ccc([C@@H]4CCCNC4)cc3)nc12 | inactive
CN(C)CCC(CSc1ccccc1)Nc1ccc(S(=O)(=O)NC(=O)c2ccc(N3CCN(Cc4ccccc4-c4ccc(Cl)cc4)CC3)cc2)cc1[N+](=O)[O-] (stereo not drawn) | 19.3 µM (active)
CCN(CC)CCNC(=O)c1c(C)[nH]c(/C=C2\C(=O)Nc3ccc(F)cc32)c1C | 12.6 µM (active)
CC[C@H](CC#N)OC(=O)N[C@@H](C)c1cccc(NC(=O)Nc2ccc(-c3cnco3)c(OC)c2)c1 | 8.63 µM (active)
CC(=O)Nc1cccc(-n2c(=O)n(C3CC3)c(=O)c3c(Nc4ccc(I)cc4F)n(C)c(=O)c(C)c32)c1 | inactive
Cc1cnc(Nc2ccc(OCCN3CCCC3)cc2)nc1Nc1cccc(S(=O)(=O)NC(C)(C)C)c1 | 3.85 µM (active)
CN(C)C1CCN(C(=O)c2ccc(NC(=O)Nc3nc(N4CCOCC4)nc(N4CCOCC4)n3)cc2)CC1 | 0.769 µM (active)
OC[C@H]1O[C@@H](n2cnc3c(=S)nc[nH]c32)[C@H](O)[C@@H]1O | 4.32 µM (active)
COc1c(C)c2c(c(O)c1C/C=C(\C)CCC(=O)OCCN1CCOCC1)C(=O)OC2 | 2.43 µM (active)
